In PubChem BioAssay (NCATS):
Inconclusive results are not listed. Calls of active or inactive are those of the source. The call rests on the fitted dose curve; in most records, active means well fitted cell-killing curve with a large enough effect; inconclusive means small, poorly fitted or top-dose-only effect, or effect the other way; inactive means no such curve, though single readings can be large or run the other way. Starred links: 1 amine or outer side, 2 acyl side, 3 side chain; linkers in the order of their positions; H or OH if unused. Positions of bridges follow the written chain, without caps; N, C: chain ends. Non-standard residues stand in square brackets, D forms with d. Residues, ends and D or L forms follow the SMILES beside them. Chains are numbered I, II in the order given. Actinocin(9to1) = Cc1c2oc3c(C)ccc(C(=O)[*:1])c3nc-2c(C(=O)[*:2])c(N)c1=O; NMeV = CN[CH](C(=O)O)C(C)C; Sar = CNCC(=O)O

Assay: Quantitative High-Throughput drug screen in 47 multiple myeloma cell lines against the NCATS MIPE library collection: INA6_PLB cell viability assay (AID 1918965; further: nearly all actives have a fitted effect of over 55% in size)
Settings: INA6 myeloma viability, CellTiter-Glo ATP luminescence, 48 h; series mostly up to 45.8 µM; viability (% of control): at the top concentration
From the text: PI: Beverly A. Mock Ph.D.
Laboratory of Cancer Biology and Genetics,
Center for Cancer Research, National Cancer Institute,
National Institute of Health, Bethesda, Maryland
Drug resistance and disease progression are common in multiple myeloma (MM) patients, underscoring the need for new therapeutic combinations. […] We hypothesized that effective combinations would reduce MYC expression and enhance p16 activity. […] These preclinical data identify potentially useful drug combinations for evaluation in drug-resistant MM and reveal potential mechanisms of combined drug sensitivity.
Described herein is the primary MIPE qHTS used to cherrypick compounds. Validated compounds were then further tested for potential synergistic activiy.
[1] Peat TJ, Gaikwad SM, Dubois W, Gyabaah-Kessie N, Zhang S, Gorjifard S, Phyo Z, Andres M, Hughitt VK, Simpson RM, Miller MA, Girvin AT, Taylor A, Williams D, D'Antonio N, Zhang Y, Rajagopalan A, Flietner E, Wilson K, Zhang X, Shinn P, Klumpp-Thomas C, McKnight C, Itkin Z, Chen L, Kazandijian D, Zhang J, Michalowski AM, Simmons JK, Keats J, Thomas CJ, Mock BA. Drug combinations identified by high-throughput screening promote cell cycle transition and upregulate Smad pathways in myeloma. Cancer Lett. 2023 Aug 1;568:216284. doi: 10.1016/j.canlet.2023.216284. Epub 2023 Jun 24. PMID: 37356470; PMCID: PMC10408729.
SEQUENCE No. (e.g., 1, 2, 3, etc.); […] (e.g., Cells, Incubation, Reagent, etc.); VALUE and DESCRIPTION.
1; Cells; 5 uL; white, solid bottom 1536-well Greiner assay plate.
2; Compounds; 23 nL; Kalypsis pin tool (Wako USA) equipped with a 1536-well pin head to transfer to the assay plates.
3; Incubation; 48 hours; 37C incubation.
4; Reagent;5uL; CellTiter Glo (Promega).
5; Detector; 425V; Luminescence; Viewlux PerkinElmer.
NOTES (numbers refer to Sequence numbers above)
1. The cell-based screening methods employed in this study were like those previously published. Briefly, the corresponding myeloma cell lines were screened in 1,536-well plates with 500 cells, 5-uL per well for inhibition of cell viability (assessed by measuring ATP levels with CellTiterGlo).
2. NCATS MIPE 4.0 library of approved and investigational drugs were added using the Kalypsis pin tool. Wells treated with DMSO only for 100% viability and media only wells for 0% viability were used as controls.
3. The assay plates were covered and incubated for 48 hours in a 37C, 5% CO2 incubator with controlled humidity.
4. After 48 hours, CellTilter-GloTM luminescent substrate mix (Promega) reagent was added to the assay plate and plates we incubated for 5 min at room temperature.
5. Signal was measured as median relative luminescence units on a ViewLux (PerkinElmer) multiplate reader.
[1] Heske CM, Davis MI, Baumgart JT, Wilson K, Gormally MV, Chen L, Zhang X, Ceribelli M, Duveau DY, Guha R, Ferrer M, Arnaldez FI, Ji J, Tran HL, Zhang Y, Mendoza A, Helman LJ, Thomas CJ. Matrix Screen Identifies Synergistic Combination of PARP Inhibitors and Nicotinamide Phosphoribosyltransferase (NAMPT) Inhibitors in Ewing Sarcoma. Clin Cancer Res. 2017 Dec 1;23(23):7301-7311. doi: 10.1158/1078-0432.CCR-17-1121. Epub 2017 Sep 12. PMID: 28899971; PMCID: PMC6636827.
Potency means the concentration at half of the fitted maximal effect.

| Compound | Potency | viability (% of control) |
| --- | --- | --- |
| CCc1ccc(C(=O)Nc2cc(CN3CCN(C)CC3)cc(C(F)(F)F)c2)cc1C#Cc1cnc2ccnn2c1 | 4690 nM (active) |  |
| O=C(O)CCCCCC(=O)NN=C1CCCC1 |  | 106% (inactive) |
| COC(=O)[C@@H]1CC2=CC(=O)CC[C@]2(C)[C@@]23O[C@@H]2C[C@@]2(C)[C@H](CC[C@@]24CCC(=O)O4)[C@@H]13 |  | 120% (inactive) |
| COc1cccc2c1C(=O)c1c(O)c3c(c(O)c1C2=O)C[C@@](O)(C(=O)CO)C[C@H]3O[C@H]1C[C@H](N)[C@H](O)[C@H](C)O1 | 118 nM (active) |  |
| Nc1cccc2c1C(=O)N(C1CCC(=O)NC1=O)C2=O (stereo not given) | 4180 nM (active) |  |
| CC(C)N(CC[C@H](c1ccccc1)c1cc(CO)ccc1O)C(C)C |  | 166% (inactive) |
| O=C1c2c(O)cccc2[C@@H]([C@@H]2O[C@H](CO)[C@@H](O)[C@H](O)[C@H]2O)c2cc(CO)cc(O)c21 |  | 136% (inactive) |
| CC(C)NC[C@@H](C(=O)N1CCN(c2ncnc3c2[C@H](C)C[C@H]3O)CC1)c1ccc(Cl)cc1 | 4180 nM (active) |  |
| C=CCNC1=C2C[C@@H](C)C[C@H](OC)[C@@H](O)[C@@H](C)C=C(C)[C@H](OC(N)=O)[C@@H](OC)C=CC=C(C)C(=O)NC(=CC1=O)C2=O | 209 nM (active) |  |
| CC(C=CC(=O)NO)=C[C@@H](C)C(=O)c1ccc(N(C)C)cc1 | 83.3 nM (active) |  |
| COc1cc2c(cc1OC)[C@@H]1C(=O)c3ccc4c(c3O[C@@H]1CO2)C=CC(C)(C)O4 | 1 nM (active) |  |
| Cc1c2oc3c(C)ccc(C(=O)NC4C(=O)NC(C(C)C)C(=O)N5CCCC5C(=O)N(C)CC(=O)N(C)C(C(C)C)C(=O)OC4C)c3nc-2c(C(=O)NC2C(=O)NC(C(C)C)C(=O)N3CCCC3C(=O)N(C)CC(=O)N(C)C(C(C)C)C(=O)OC2C)c(N)c1=O (stereo not given) (I: TVP[Sar][NMeV] / II: TVP[Sar][NMeV]; ester I:1-I:C, II:1-II:C; linker I:N-II:N via Actinocin(9to1); configuration not given here) |  | 1.08% (inactive) |
| O=c1c(O)c(-c2ccc(O)c(O)c2)oc2cc(O)ccc12 | 7430 nM (active) |  |
| CN(C)c1ccc(C(=O)NCCCCCCC(=O)NO)cc1 | 166 nM (active) |  |
| COc1cccc2c1C(=O)c1c(O)c3c(c(O)c1C2=O)C[C@@](O)(C(=O)CO)C[C@@H]3O[C@H]1C[C@H](N)[C@H](OC2CCCCO2)[C@H](C)O1 (stereo not given in full) | 469 nM (active) |  |
| CN[C@@H]1C[C@H]2O[C@@](C)([C@H]1OC)n1c3ccccc3c3c4c(c5c6ccccc6n2c5c31)C(=O)N[C@H]4O | 41.8 nM (active) |  |
| CC(=O)O[C@H]1C[C@@H]2CC[C@H]3[C@H]4C[C@H]([N+]5(C)CCCCC5)[C@@H](OC(C)=O)[C@@]4(C)CC[C@@H]3[C@@]2(C)C[C@H]1N1CCCCC1 |  | 180% (inactive) |
| Cc1cc(O)c2c(c1)C(=O)c1cccc(O)c1C2=O |  | 156% (inactive) |
| N#CC(=C(N)Sc1ccc(N)cc1)c1ccccc1C(F)(F)F | 8330 nM (active) |  |
| C#CCC(Cc1cnc2nc(N)nc(N)c2n1)c1ccc(C(=O)N[C@@H](CCC(=O)O)C(=O)O)cc1 (stereo not given in full) | 93.5 nM (active) |  |

| Compound | Potency | viability (% of control) |
| --- | --- | --- |
| COc1cccc2c1C(=O)c1c(O)c3c(c(O)c1C2=O)C[C@@](O)(C(C)=O)C[C@H]3O[C@H]1C[C@H](N)[C@H](O)[C@H](C)O1 | 33.2 nM (active) |  |
| Cc1cnn(C)c1C(=O)Nc1cc(Nc2ccc3c(C=Cc4ccccn4)n[nH]c3c2)ccc1F | 4180 nM (active) |  |
| O=c1[nH]c(=O)n([C@H]2C[C@@H](O)[C@@H](CO)O2)cc1F | 1320 nM (active) |  |
| COc1cc([C@@H]2c3cc4c(cc3[C@H](O)[C@H]3COC(=O)[C@@H]23)OCO4)cc(OC)c1OC | 148 nM (active) |  |
| CC(=O)C1=C(O)C=C2Oc3c(C(C)=O)c(O)c(C)c(O)c3C2(C)C1=O (stereo not given) |  | 168% (inactive) |
| C[C@H]1COc2c(N3CCN(C)CC3)c(F)cc3c(=O)c(C(=O)O)cn1c23 |  | 198% (inactive) |
| Cn1cc(C=CC(=O)c2cccc(F)c2)cc1C=CC(=O)NO | 8330 nM (active) |  |
| CCCCCN=C(N)NN=Cc1c[nH]c2ccc(OC)cc12 | 526 nM (active) |  |
| CC(C)n1cnc2c(NCCc3ccc(O)cc3)nc(-c3csc4ccccc34)nc21 | 20900 nM (active) |  |
| CCc1c(O)cc(O)c(C(=O)c2ccc(OCCN3CCOCC3)c(OC)c2)c1CC(=O)N(CCOC)CCOC | 590 nM (active) |  |
| COc1cc(OC)c(C=CS(=O)(=O)Cc2ccc(OC)c(NCC(=O)O)c2)c(OC)c1 | 296 nM (active) |  |
| C[C@H](CCC(=O)O)[C@H]1CC[C@H]2[C@@H]3[C@H](O)C[C@@H]4C[C@H](O)CC[C@]4(C)[C@@H]3CC[C@]12C |  | 109% (inactive) |
| CC1=C(C(=O)Nc2cc3cn[nH]c3cc2F)C(c2ccc(Cl)cc2F)N=C(c2ccnc(Cl)c2)N1 (stereo not given) | 10500 nM (active) |  |
| O=C1NC(=O)[C@@H](c2cn3c4c(cccc24)CCC3)[C@H]1c1c[nH]c2ccccc12 | 209 nM (active) |  |
| C[C@H](NCc1ccc2c(c1)nc(NC(=O)c1ccc(-c3cn[nH]c3)s1)n2CCc1ccccc1)C(C)(C)C | 833 nM (active) |  |
| COc1ccc(S(=O)(=O)Nc2cccnc2Nc2ccc(O)cc2)cc1 | 83.3 nM (active) |  |
| Cc1cc(Nc2ncc3c(n2)N(C)C(=O)N(c2cc(NC(=O)c4cccc(C(F)(F)F)c4)ccc2C)C3)n(C)n1 | 469 nM (active) |  |
| CN(CC(=O)N(Cc1ccc(C2CCCCC2)cc1)c1ccc(C(=O)O)c(O)c1)S(=O)(=O)c1c(F)c(F)c(F)c(F)c1F | 6620 nM (active) |  |
| Cn1cc(CNCC2CCN(c3ncc(C(=O)NO)cn3)CC2)c2ccccc21 | 1 nM (active) |  |
| CC(=O)SCC(Cc1ccccc1)C(=O)NCC(=O)OCc1ccccc1 (stereo not given) | 935 nM (active) |  |
